In all, about 1,400 compounds went through this assay and about 380 (27%) were called active.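 How the source made its calls: active means mean inhibition above 50% across duplicate retests at 10 µM; inactive means the rest.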 The list shows a part of the results.
Test: inhibition of NALP1/ASC/caspase-1 reporter signal in yeast, confirmation, NALP1 inhibitor project, S. cerevisiae, luminescence, single concentration (AID 488841);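 further: plate controls were DMSO in galactose medium for no effect and cells in plain SD medium for full effect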
Details: S. cerevisiae NALP1/ASC/Caspase-1 reporter, beta-gal luminescence; at 10 µM; hits give high values

inhibition, active:
CN(C)CCN(C(=O)/C=C/c1cccs1)c1nc2c(F)cc(F)cc2s1 51.6%
O=C(Cc1noc2ccccc12)Nc1ccc(Cl)cc1 55.3%
CCCN(Cc1nc(-c2ccc(Cl)cc2)no1)CC1CCCO1 (stereo not given) 53.1%
CCOC(=O)/C=C/C(=O)Nc1cccc([N+](=O)[O-])c1 66.3%
CCCCCCCCCCCCCCCCn1cc[n+](C)c1 84.8%
Cc1ccc(CSCCNC(=O)CSCc2ccc([N+](=O)[O-])cc2)cc1 59.9%
Cc1cccc(/C=C/C(=O)c2ccc(NC3=NCCCS3)cc2)c1 62%
C#C[C@]1(O)CC[C@H]2[C@@H]3CCc4cc(O)ccc4[C@H]3CC[C@@]21C 65.4%
O=S(=O)(c1ccc(Br)cc1)N1CCCN(Cc2cccc(F)c2)CC1 59.5%
c1ccc2[nH]c3cc4ncnc4cc3nc2c1 52.8%
CCOC(=O)c1ccc(NC(=O)CC2Sc3ncnn3C2=O)cc1 (stereo not given) 70.7%
Cc1cccc(OCCCSc2nc3ccc(C)cc3[nH]2)c1 56.4%
COc1cc(/C=C/C(=O)c2ccc(Cl)s2)cc(OC)c1O 50.9%
CCOC(=O)C(=Cc1cc(=O)c(OC)co1)C(=O)OCC 79.3%
COc1ccccc1N1CCN(CCCCOc2cccc3ccccc23)CC1 62.8%
COCCCNCCOc1ccc(C(C)(C)c2ccccc2)cc1 57.4%
CCOC(=O)c1c(NC2OC(=O)c3c2ccc(OC)c3OC)sc(C(=O)OC(C)(C)C)c1C (stereo not given) 57.5%
CCOC(=O)N1CCN(c2ccc(Cl)c(Cl)c2)CC1 60.3%
CC(NC(=O)/C(C#N)=C/c1ccc(Cl)c([N+](=O)[O-])c1)c1ccccc1 (stereo not given) 51.1%
O=C(Nc1cccc(O)c1)c1cc(-c2ccco2)on1 74.8%
Clc1ccc(Nc2ccc(NCc3ccccc3)nn2)cc1 75.7%
CCCCCCOc1ccc(/C(C)=N/NC2=NCCN2)cc1 51.5%
CCN1/C(=C/C=C/C=C/c2sc3ccccc3[n+]2CC)Sc2ccccc21 51%
CCOc1ccccc1N1CCN(C(=O)CCCc2nc3ccccc3s2)CC1 52.9%
CCOc1ccccc1NC(=O)/C=C/C(N)=O 59.6%
CCC(=O)Nc1cccc(-c2nc3ccccc3o2)c1 69.3%
O=C(NCc1ccco1)c1cnn2c1NC(c1ccc(Br)cc1)CC2C(F)(F)F (stereo not given) 50.6%

inhibition, inactive:
Cc1ccc(CN(C(=O)CNC(=O)c2cccs2)C(C(=O)NCC2CCCO2)c2ccccc2)cc1 (stereo not given) 20.4%
CCOC(=O)C(=CNNc1ccsc1C(=O)OC)C(=O)OCC 37.1%
CN1/C(=C\C(=O)Nc2ccc(Cl)cc2)C(C)(C)c2ccccc21 42.2%
O=C1/C(=C\c2cccnc2)CN(Cc2ccccc2)C/C1=C\c1cccnc1 22.2%
CC1=C(C(=O)Nc2ccc(Cl)cc2)C(c2ccco2)NC(=O)N1 (stereo not given) 23.4%
N=c1n(CC(=O)c2ccc([N+](=O)[O-])cc2)c2ccccc2n1Cc1ccccc1Cl 25.6%
Cc1ccc(S(=O)(=O)c2nc(C)oc2NCc2ccccc2)cc1 35%
CN(C)c1ccc(O)c2c1CC1CC3[C@@H](N(C)C)C(=O)C(C(N)=O)=C(O)[C@]3(O)C(=O)C1=C2O (stereo not given in full) 28.8%
COC(=O)c1cc(=O)n(-c2ccc(F)cc2)c(=Nc2ccc(F)cc2)s1 33.2%
CC(C)CC(=O)N1CCN(S(=O)(=O)c2ccccc2)CC1 24.9%
O=C(CSc1nc(-c2ccccc2)cs1)Nc1cccc([N+](=O)[O-])c1 47.1%
CCN1CCN(C(=O)N[C@@H](C(=O)N[C@@H]2C(=O)N3[C@@H]2SC(C)(C)[C@@H]3C(=O)O)c2ccccc2)C(=O)C1=O 45.5%
COC(=O)c1ccc(C(=O)OC)c(NC(=O)COC(=O)C2CCCCC2)c1 7%
O=C(/C=N/O)Nc1cccnc1 19.7%
CN(C)CCNC=C(C(=O)Nc1ccc(Cl)cc1Cl)C(=O)Nc1ccc(Cl)cc1Cl 38.9%
Cc1cc(C)cc(NS(=O)(=O)c2ccc(NC(=S)Nc3ccccc3)cc2)c1 26.1%
COc1ccccc1NS(=O)(=O)c1ccc(NC(=O)Cc2cccs2)cc1 31.7%
CCC(C)c1ccccc1NC(=O)CN1CCN(C/C=C/c2ccccc2)CC1 (stereo not given) 46.3%
O=C1c2ccccc2C(=O)c2cc(NC(=O)C3CC3)ccc21 44%
Cc1nc(C)c(/C(O)=C/c2nc3ccccc3oc2=O)s1 44.5%
Cc1nnc(-c2ccccc2)o1 31.1%
Nc1[nH]c(=O)ncc1F 43.8%
CN(C)/C=N/n1cnc2ccccc2c1=O 23.6%
CC(C)(C)C(=O)NC1CCN(S(=O)(=O)c2ccc(C(F)(F)F)cc2)CC1 18.1%
COc1ccc(C2NCCc3c2[nH]c2ccccc32)cc1CSc1nc2ccccc2s1 (stereo not given) 45.4%
CCc1cccc(CC)c1NC(=S)NCCc1c(C)[nH]c2ccccc12 37.9%
CC1CCCCN1C(=S)Nc1ccc2nc3n(c(=O)c2c1)CCCCC3 (stereo not given) 35%
COC1=C(Nc2ccccc2)C(=O)c2ccccc2C1=O 17.4%
COC(=O)c1ccccc1NC(=O)CN1CCC(n2nnc3cc(F)ccc32)CC1 24.9%
CC1CC(C)CN(S(=O)(=O)c2ccc(C(=O)NCc3ccc4c(c3)OCO4)cc2)C1 (stereo not given) 24.1%
COc1ccccc1C(=O)Nc1ccc(OCc2nnc3c4ccccc4c(C)nn23)cc1 36.5%
COc1ccc2c(c1)C1=NN(/C(C)=C/C(C)=O)C(c3cccc(F)c3)C1CC2 (stereo not given) 42.1%
C=CCc1cc(Cl)ccc1OCCNCCCOC 45.8%
CC1CCCCC1NC(=O)/C(C#N)=C/c1ccccc1F (stereo not given) 39.8%
CCOC(=O)c1cc(-c2ccc(OC)cc2)nc2c1c(C)nn2CCC#N 49.9%
CCCCCCC(=O)N(O)C1CC(=O)N(Cc2ccccc2)C1=O (stereo not given) 15.2%
O=C1C=CC(=O)N1CCNc1ncc(C(F)(F)F)cc1Cl 46.6%
O=C(CN1CCN(c2ccccc2)CC1)Nc1ccc2c(c1)CCC2 22.7%
COc1ccccc1C/C(N)=N/OC(=O)c1cccc([N+](=O)[O-])c1C 37.2%
CCOC(=O)c1c(O)c2cc(Cl)ccc2n(CC)c1=O 40.1%
NS(=O)(=O)c1ccc(NC(=O)COC(=O)c2cn(-c3ccccc3)nc2-c2ccc(F)cc2)cc1 18.7%
Clc1ccc2oc3c(Cl)ncnc3c2c1 23.1%
Cc1c(C(=O)NCC2COc3ccccc3O2)oc2ccc(S(=O)(=O)N3CC(C)CC(C)C3)cc12 (stereo not given) 21.3%
COc1ccc2c(c1)NC(=O)CC(c1ccccc1)=N2 43.5%
CCOC(=O)c1c(C(F)(F)C(F)(F)C(F)(F)C(F)(F)F)n[nH]c1C 30%
CN(C)S(=O)(=O)c1cccc2c1C(=O)c1ccccc1C2=O 39.2%
C=CCc1cccc(/C=N/c2nc3ccccc3n2CC)c1O 15.8%
Cn1cccc1/C=N/N1CCN(Cc2ccc(Cl)cc2)CC1 31.7%
CC(OC(=O)CC(NC(=O)c1ccccc1Cl)c1ccccc1)C(=O)Nc1cccc(Cl)c1Cl (stereo not given) 29.8%
CC(C)c1nc2sc3c(=O)[nH]cnc3c2c2c1CCC2 22%
O=C(Nc1ccc(Cl)c(Cl)c1)c1ccncc1 49.2%
Cc1cc(=O)n2ccccc2c1C#N 9.65%
O=C(N/N=C/c1ccncc1)c1cc2ccccc2o1 47.5%
Cc1ccccc1OCC(=O)Nc1cccc(N(C)S(C)(=O)=O)c1 18.4%
CC/C(=N\NC(=O)c1ccccc1Cl)c1ccc(Br)s1 38.6%
COc1ccc2cnn(-c3ccc(C)cc3)c(=O)c2c1OC 36.9%
CCn1c(=O)cc(SCC(=O)N2CCN(C3CCCCC3)CC2)c2ccccc21 32.6%
CCN(C(=O)COC(=O)c1cccnc1Nc1cccc(C(F)(F)F)c1)C1CCS(=O)(=O)C1 (stereo not given) 45.4%
Clc1ccc(Cn2c(/C=C/c3ccco3)nc3ccccc32)cc1 29.2%
O=C(O)/C=C/C(=O)OC1CC2CCC1C2 (stereo not given) 24.1%
CCOCCCNCc1ccc(OCc2ccccc2Cl)cc1 49.2%
CC(=O)NS(=O)(=O)c1ccc(NC(=O)CSc2ccccc2)cc1 8.45%
CC(C)C(=O)c1cc2c(cc1NC(=O)Nc1cccc3ccccc13)OCCO2 28.3%
CCOC(=O)c1nc(C)sc1-c1ccnn1S(=O)(=O)c1ccc(C)cc1 29.4%
CCCc1cc(C(=O)Nc2c(C)n(C)n(-c3ccccc3)c2=O)no1 23.7%
COc1ccc(C(CCNCc2ccccc2F)c2ccc(F)cc2)cc1 (stereo not given) 48.2%
Cc1ccc2c(c1)c1c3n2CCCNC3CCC1 (stereo not given) 43.8%
Cc1ccc(C(=O)CCC(=O)O)cc1 37%
Nc1c2c(nc3sc4c(c13)CCCCC4)CCCCC2 40.6%
O=C(CN1CCN(c2cccc(Cl)c2)CC1)Nc1ccc(S(=O)(=O)N2CCOCC2)cc1 35.4%
O=C(NC(=O)N1CCN(c2ccc(F)cc2)CC1)c1ccccc1 32.6%
COc1ccc(NCc2ccc([N+](=O)[O-])s2)c(OC)c1 49.1%
O=C(CCNC(=O)c1ccccc1Cl)Nc1ccc2c(c1)OCO2 22.9%

Reference: PubChem BioAssay AID488841 (Sanford-Burnham Center for Chemical Genomics, 2010)
